Source: PubChem BioAssay (Tox21)
Values without a mark were called inactive. Inconclusive results are not listed. A call without a number means that no potency is given here. The source made the active and inactive calls. Unless noted, calls come from the whole dose curve.

How the values were obtained:
[1] = Nuclear factor erythroid 2-related factor 2/antioxidant responsive element (Nrf2/ARE) small molecule agonists: qHTS cell viability counter screen in human keratinocytes (AID 1919968; active = well fitted curve in the direction sought with a large enough effect in the repeat runs; an effect the other way counts as inactive or inconclusive; note: nearly all actives have a fitted effect of over 55% in size; note: potency is the fitted concentration of half-maximal effect)
Outline: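 Parallel cytotoxicity read: KeratinoSens HaCaT cells, compound treatment 23 h, viability by CellTiter-Fluor fluorescence 1 h post-reagent.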

[2] = Nuclear factor erythroid 2-related factor 2/antioxidant responsive element (Nrf2/ARE) small molecule agonists: luciferase reporter gene qHTS assay in human keratinocytes (AID 1919969); note: nearly all actives have a fitted effect of over 35% in size; note: potency is the fitted concentration of half-maximal effect
[3] = target: Gonadotropin-releasing hormone receptor (Homo sapiens) (UniProt P30968); assay: Human gonadotropin-releasing hormone receptor (GnRHR) small molecule agonists, calcium flux assay in GnRHR-HEK293 cells (AID 1920063); note: nearly all actives have a fitted effect of over 35% in size
Gonadotropin-releasing hormone receptor (Homo sapiens), sequence (P30968 whole entry, looked up): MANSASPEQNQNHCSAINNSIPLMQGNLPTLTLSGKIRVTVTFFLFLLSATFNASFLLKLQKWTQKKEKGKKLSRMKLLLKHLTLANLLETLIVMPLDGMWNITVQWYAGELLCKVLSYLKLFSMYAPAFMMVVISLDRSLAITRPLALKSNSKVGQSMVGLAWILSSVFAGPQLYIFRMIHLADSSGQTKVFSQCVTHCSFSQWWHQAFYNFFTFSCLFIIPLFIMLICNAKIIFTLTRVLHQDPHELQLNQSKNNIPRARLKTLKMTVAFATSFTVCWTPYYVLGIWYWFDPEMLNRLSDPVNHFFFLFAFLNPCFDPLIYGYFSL
Outline: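 Calcium flux, agonist mode, human GnRHR stably integrated in HEK293; dye 1 h at 37 C before compound; Ex/Em=480/540 kinetic read, 3 min; 15 concentrations, triplicate.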

[4] = target: KiSS-1 receptor (Homo sapiens) (UniProt Q969F8); assay: Human kisspeptin (KISS1R) small molecule agonists, calcium flux assay in KISS1R-HEK293 cells (AID 1920064; active = well fitted curve in the direction sought with a large enough effect in the repeat runs; an effect the other way counts as inactive or inconclusive)
KiSS-1 receptor (Homo sapiens), sequence (Q969F8 whole entry, looked up): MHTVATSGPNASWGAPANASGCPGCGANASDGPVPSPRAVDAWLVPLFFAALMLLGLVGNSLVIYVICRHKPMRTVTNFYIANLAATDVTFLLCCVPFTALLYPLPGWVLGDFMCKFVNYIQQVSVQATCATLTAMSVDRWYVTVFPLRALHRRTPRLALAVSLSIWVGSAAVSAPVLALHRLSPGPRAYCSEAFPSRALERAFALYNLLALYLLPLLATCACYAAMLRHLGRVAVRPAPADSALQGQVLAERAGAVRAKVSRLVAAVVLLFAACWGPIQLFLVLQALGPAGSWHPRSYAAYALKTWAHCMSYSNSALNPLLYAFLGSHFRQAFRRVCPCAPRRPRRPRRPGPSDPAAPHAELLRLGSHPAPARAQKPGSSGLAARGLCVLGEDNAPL
Outline: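 Triplicate 15-concentration series were applied to dye-loaded human KISS1R HEK293 cells, and agonist-evoked calcium fluorescence was captured for 3 min.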

[5] = G protein-coupled receptor (GPCR) small molecule agonists, calcium flux assay: HEK293 wild type cell line counter screen (AID 1920065)
Outline: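 Non-specific calcium responders were flagged by adding DMSO-dissolved compounds to dye-loaded cells and reading 480/540 nm fluorescence each second for 3 min; ATP served as positive control.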

[6] = p53 small molecule agonists, cell-based qHTS assay with human liver microsomes (AID 1963577);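 note: p53 response element beta-lactamase reporter cells with liver microsomes plus NADPH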
Outline: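 16 h, 37 C exposure of p53RE-bla cells to compounds with human liver microsomes and NADPH (0.5 mg/mL final each); detection via LiveBLAzer mixture, 2 h dark at room temperature.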

[7] = p53 small molecule agonists, cell-based qHTS assay with rat liver microsomes (AID 1963578)
Outline: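 With rat liver microsomes and NADPH present (0.5 mg/mL final each), p53RE-bla cells are treated with compound for 16 h at 37 C. LiveBLAzer detection mixture is then applied for 2 h at room temperature in the dark.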

[8] = p53 small molecule agonists, cell-based qHTS assay with human liver microsomes: qHTS cell viability counter screen (AID 1963579); note: nearly all actives have a fitted effect of over 45% in size; note: potency is the fitted concentration of half-maximal effect
Outline: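 In this multiplexed counter screen, the reporter plates were subsequently treated with CellTiter-Glo so that cell viability, reflected by luminescence, could be recorded for p53RE-bla cells dosed 16 h with compounds under microsomal activation (HLM and NADPH).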

[9] = p53 small molecule agonists, cell-based qHTS assay with rat liver microsomes: qHTS cell viability counter screen (AID 1963580); note: nearly all actives have a fitted effect of over 45% in size; note: potency is the fitted concentration of half-maximal effect
Outline: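 Luminescent ATP readout (CellTiter-Glo, 30 min at room temperature) reports viability of p53RE-bla HCT-116 cells after 16 h at 37 C with test compounds under metabolic activation by rat liver microsomes and NADPH at 0.5 mg/mL final each.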

[10] = target: 5-hydroxytryptamine receptor 2A (Homo sapiens) (UniProt P28223); assay: 5-hydroxytryptamine receptor 2A (HTR2A) small molecule agonists, cell-based qHTS assay (AID 1963587); note: nearly all actives have a fitted effect of over 30% in size
5-hydroxytryptamine receptor 2A (Homo sapiens), sequence (P28223 whole entry, looked up): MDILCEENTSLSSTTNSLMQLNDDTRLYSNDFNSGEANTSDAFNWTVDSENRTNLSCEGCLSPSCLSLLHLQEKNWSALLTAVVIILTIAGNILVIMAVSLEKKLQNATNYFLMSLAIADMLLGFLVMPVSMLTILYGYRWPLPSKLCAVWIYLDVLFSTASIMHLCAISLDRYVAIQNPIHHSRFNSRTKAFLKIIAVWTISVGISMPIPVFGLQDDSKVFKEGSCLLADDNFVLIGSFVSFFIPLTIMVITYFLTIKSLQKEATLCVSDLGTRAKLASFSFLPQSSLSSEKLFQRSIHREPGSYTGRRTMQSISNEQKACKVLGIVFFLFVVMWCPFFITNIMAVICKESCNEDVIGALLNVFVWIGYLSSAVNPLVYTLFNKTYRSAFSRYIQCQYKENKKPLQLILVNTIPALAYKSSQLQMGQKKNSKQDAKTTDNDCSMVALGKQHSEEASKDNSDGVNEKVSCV
Outline: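 HTR2A-CHO cells, plated 18 h at 37 C/5% CO2, dye-loaded 1 h at 37 C; compounds in DMSO added by pin tool (agonist mode). Intracellular calcium flux read as kinetic fluorescence on FDSS over 2 min at 1 s intervals.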

[11] = target: Muscarinic acetylcholine receptor M1 (Homo sapiens) (UniProt P11229); assay: Cholinergic receptor muscarinic 1 (CHRM1) small molecule antagonists, cell-based qHTS assay (AID 1963588); note: nearly all actives have a fitted effect of over 40% in size
Muscarinic acetylcholine receptor M1 (Homo sapiens), sequence (P11229 whole entry, looked up): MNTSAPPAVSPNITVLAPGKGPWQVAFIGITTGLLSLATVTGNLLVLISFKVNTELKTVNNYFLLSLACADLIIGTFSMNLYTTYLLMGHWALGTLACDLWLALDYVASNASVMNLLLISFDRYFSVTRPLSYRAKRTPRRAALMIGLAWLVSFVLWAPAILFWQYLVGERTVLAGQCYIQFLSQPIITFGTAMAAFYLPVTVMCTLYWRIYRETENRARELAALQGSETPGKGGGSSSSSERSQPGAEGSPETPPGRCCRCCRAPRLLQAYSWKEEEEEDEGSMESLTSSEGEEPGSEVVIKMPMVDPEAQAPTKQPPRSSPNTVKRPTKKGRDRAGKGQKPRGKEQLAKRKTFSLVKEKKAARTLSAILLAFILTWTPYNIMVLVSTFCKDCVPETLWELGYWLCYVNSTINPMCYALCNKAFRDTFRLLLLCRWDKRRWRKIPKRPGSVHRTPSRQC
Outline: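 Compounds were tested at 15 concentrations in three independent runs. Dye-loaded CHRM1-CHO cells were exposed 5 min at room temperature before stimulation by acetylcholine added at 50nM. Intracellular calcium was read kinetically on FDSS for 3 min.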

[12] = target: Muscarinic acetylcholine receptor M1 (Homo sapiens) (UniProt P11229); assay: Cholinergic receptor muscarinic 1 (CHRM1) small molecule agonists, cell-based qHTS assay (AID 1963589); note: nearly all actives have a fitted effect of over 35% in size
Outline: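 qHTS, 15-point titration, 3 independent runs: compounds pin-transferred onto dye-loaded CHRM1-CHO cells (human M1), calcium fluorescence followed every second to detect agonism.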

[13] = cAMP Responsive Elements (CRE) small molecule antagonists, cell-based qHTS assay (AID 1963591; active = well fitted inhibition curve with a large enough effect in the signal ratio in the repeat runs, not every such curve was filed as active; the % refers to the signal ratio)
Outline: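 Fluorescence intensity from cleaved LiveBLAzer B/G substrate (2 h, room temperature) quantified CRE-bla activity in HEK 293T cells exposed 3 h to compound with 0.25 uM final NKH477.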

[14] = target: Beta-2 adrenergic receptor (Homo sapiens) (UniProt P07550); assay: Adrenergic beta2 receptor (ADRB2) small molecule antagonists, cell-based qHTS assay (AID 1963592); note: series mostly up to about 92 µM; nearly all actives have a fitted effect of over 50% in size
Beta-2 adrenergic receptor (Homo sapiens), sequence (P07550 whole entry, looked up): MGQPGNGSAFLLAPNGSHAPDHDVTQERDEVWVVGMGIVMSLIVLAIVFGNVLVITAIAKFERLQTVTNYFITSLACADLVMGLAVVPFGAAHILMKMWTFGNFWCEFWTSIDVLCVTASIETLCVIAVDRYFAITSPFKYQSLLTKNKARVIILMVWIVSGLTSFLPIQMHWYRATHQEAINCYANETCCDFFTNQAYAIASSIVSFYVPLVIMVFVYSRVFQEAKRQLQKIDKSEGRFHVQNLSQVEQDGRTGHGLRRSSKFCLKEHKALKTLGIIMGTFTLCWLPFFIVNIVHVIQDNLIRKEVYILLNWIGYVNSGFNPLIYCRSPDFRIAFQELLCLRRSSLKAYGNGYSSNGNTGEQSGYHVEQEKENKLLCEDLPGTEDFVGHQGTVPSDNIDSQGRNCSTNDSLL
Outline: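 Assay format: CHO-ADRB2 cells, 18-20hr seeding at 37C/5% CO2, then compound plus 1nM isoproterenol agonist mix for 0.5hr RT. Homogeneous time-resolved fluorescence cAMP detection after 1hr, expressed as 665/615 nm ratio.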

[15] = target: D(2) dopamine receptor (Homo sapiens) (UniProt P14416); assay: Dopamine D2 receptor (DRD2) small molecule agonists, cell-based qHTS assay (AID 1963594); note: nearly all actives have a fitted effect of over 35% in size
D(2) dopamine receptor (Homo sapiens), sequence (P14416 whole entry, looked up): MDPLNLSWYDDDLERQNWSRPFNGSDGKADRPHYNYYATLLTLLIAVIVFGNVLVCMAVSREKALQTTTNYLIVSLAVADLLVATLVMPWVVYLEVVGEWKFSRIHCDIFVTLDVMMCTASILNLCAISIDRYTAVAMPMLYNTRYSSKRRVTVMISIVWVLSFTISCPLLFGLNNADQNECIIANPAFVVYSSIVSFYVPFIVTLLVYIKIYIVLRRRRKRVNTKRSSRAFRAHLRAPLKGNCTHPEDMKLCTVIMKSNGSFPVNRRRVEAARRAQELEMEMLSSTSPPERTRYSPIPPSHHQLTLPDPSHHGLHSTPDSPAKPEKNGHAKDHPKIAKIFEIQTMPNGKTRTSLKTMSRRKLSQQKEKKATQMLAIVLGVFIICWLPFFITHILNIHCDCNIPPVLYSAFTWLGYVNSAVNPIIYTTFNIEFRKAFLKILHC
Outline: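 HEK293 cells stably expressing DRD2 were cultured 24 h at 37 C, then given Ro20-1724 (0.1 mM final) and compounds for 10 min at room temperature. NKH477 (200nM) was then added for 30 min. cAMP was read by HTRF.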

[16] = target: D(2) dopamine receptor (Homo sapiens) (UniProt P14416); assay: Dopamine D2 receptor (DRD2) small molecule antagonists, cell-based qHTS assay (AID 1963595; active = well fitted inhibition curve with a large enough effect in the signal ratio in the repeat runs, with a control signal flat; the % refers to the signal ratio; note: potency is the fitted concentration of half-maximal effect)
Outline: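 Antagonism was scored as restored cAMP in HEK293-DRD2 cells. These cells were stimulated with 200 nM NKH477 and 12 nM quinpirole for 30 min at room temperature, in the presence of 0.1 mM Ro20-1724.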

[17] = cAMP Responsive Elements (CRE) small molecule agonists, cell-based qHTS assay (AID 1963590)
Outline: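 Quantitative HTS for CRE agonists: HEK 293T CRE-bla cells, overnight plating, 3 h compound incubation at 37 C/5% CO2, then 2 h room-temperature LiveBLAzer B/G FRET substrate loading.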

[18] = target: Beta-2 adrenergic receptor (Homo sapiens) (UniProt P07550); assay: Adrenergic beta2 receptor (ADRB2) small molecule agonists, cell-based qHTS assay (AID 1963593);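 note: CHO cells stably overexpressing human ADRB2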
Outline: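 CHO cells stably over-expressing ADRB2 were plated overnight at 37C, then dosed with compounds plus a stimulation mix containing 100uM IBMX and 25uM Ro-20-1724 for 0.5hr at room temperature. cAMP was measured by HTRF competition, 1hr.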

[19] = target: 5-hydroxytryptamine receptor 2A (Homo sapiens) (UniProt P28223); assay: 5-hydroxytryptamine receptor 2A (HTR2A) small molecule antagonists, cell-based qHTS assay (AID 1963586); note: nearly all actives have a fitted effect of over 45% in size
Outline: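 CHO cells stably expressing human HTR2A were plated for 18 h at 37 C, then loaded with calcium dye for 1 h. Compounds were preincubated 5 min at room temperature before DOI (4 nM solution) was added. Kinetic fluorescence was read for 3 min.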

Row | Structure (SMILES) | Potency [1] | Potency [2] | Potency [3] | outcome [4] | outcome [5] | Potency [6] | Potency [7] | Potency [8] | Potency [9] | Potency [10] | Potency [11] | Potency [12] | Potency [13] | Potency [14] | Potency [15] | Potency [16] | Potency [17] | Potency [18] | Potency [19]
1 | CC(=O)c1ccc2ccc3ccccc3c2c1 | inactive | inactive | inactive | inactive | inactive | inactive | inactive | inactive | inactive | inactive | inactive | inactive | inactive | inactive | inactive | inactive | – | – | –
2 | NC(=O)C1(N2CCCCC2)CCN(CCCC(=O)c2ccc(F)cc2)CC1 | inactive | inactive | inactive | inactive | inactive | inactive | inactive | inactive | inactive | inactive | inactive | inactive | – | inactive | inactive | – | inactive | inactive | –
3 | C/C=C(/C(=C/C)c1ccc(OC(C)=O)cc1)c1ccc(OC(C)=O)cc1 | inactive | inactive | inactive | inactive | inactive | inactive | inactive | inactive | inactive | inactive | inactive | inactive | – | inactive | inactive | – | inactive | – | –
4 | N#CSc1ccc(N)c([N+](=O)[O-])c1 | 43.5 µM (active) | 24.5 µM (active) | inactive | inactive | inactive | inactive | inactive | inactive | inactive | – | inactive | inactive | inactive | inactive | – | inactive | – | – | inactive
5 | CCCCCCCCCCCSCC(=O)O | inactive | inactive | inactive | inactive | inactive | inactive | inactive | inactive | inactive | inactive | inactive | inactive | – | inactive | – | inactive | – | inactive | –
6 | CCCN(CCC)C(=O)C(CCC(=O)OCCCN1CCN(CCOC(=O)Cc2c(C)n(C(=O)c3ccc(Cl)cc3)c3ccc(OC)cc23)CC1)NC(=O)c1ccccc1 (centres undefined) | inactive | inactive | inactive | inactive | inactive | inactive | inactive | inactive | inactive | inactive | – | inactive | – | inactive | – | – | – | – | –
7 | CCCC[P+](C)(CCCC)CCCC | inactive | inactive | inactive | inactive | inactive | inactive | inactive | inactive | inactive | inactive | inactive | inactive | – | inactive | inactive | inactive | – | inactive | –
8 | CC(C)(C)NC[C@H](O)COc1cccc2c1CCCC2=O | inactive | inactive | inactive | inactive | inactive | inactive | inactive | inactive | inactive | – | – | – | inactive | – | inactive | inactive | inactive | – | –
9 | O=C(O)Cc1csc(-c2ccc(Cl)cc2)n1 | inactive | inactive | inactive | inactive | inactive | inactive | inactive | inactive | inactive | inactive | inactive | – | – | – | inactive | inactive | – | – | –
10 | CCCc1nc2c(C)cc(-c3nc4ccccc4n3C)cc2n1Cc1ccc(-c2ccccc2C(=O)O)cc1 | inactive | inactive | inactive | inactive | inactive | inactive | inactive | inactive | inactive | inactive | inactive | inactive | – | inactive | inactive | – | – | – | –
11 | [O-][n+]1cccc(/C(Cl)=N/OC[C@@H](O)CN2CCCCC2)c1 | inactive | inactive | inactive | inactive | inactive | inactive | inactive | inactive | inactive | – | – | inactive | inactive | inactive | – | inactive | inactive | – | –
12 | CC12CCC(CC1=O)C2(C)C (centres undefined) | inactive | inactive | inactive | inactive | inactive | inactive | inactive | inactive | inactive | – | – | – | inactive | inactive | inactive | inactive | inactive | – | –
13 | CCN(CC)CCOC(=O)C(Cc1cccc2ccccc12)CC1CCCO1 (centres undefined) | inactive | inactive | inactive | inactive | inactive | inactive | inactive | inactive | inactive | inactive | inactive | inactive | – | inactive | inactive | inactive | inactive | inactive | –
14 | ClC(Cl)(Br)Br | inactive | inactive | inactive | inactive | inactive | inactive | inactive | inactive | inactive | inactive | inactive | inactive | inactive | inactive | – | inactive | inactive | – | –
15 | O=C1c2ccccc2C(=O)C1c1ccccc1 | inactive | inactive | inactive | inactive | inactive | inactive | inactive | inactive | inactive | – | – | – | inactive | inactive | – | inactive | inactive | inactive | –
16 | COc1cc(NS(=O)(=O)c2ccc(N)cc2)ncn1 | inactive | inactive | inactive | inactive | inactive | inactive | inactive | inactive | inactive | inactive | inactive | – | inactive | inactive | – | inactive | – | inactive | –
17 | O=C=Nc1cccc(C(F)(F)F)c1 | inactive | inactive | inactive | inactive | inactive | inactive | inactive | inactive | inactive | – | inactive | inactive | – | inactive | inactive | inactive | inactive | – | –
18 | CCCCCCCC[N+](CCCCCCCC)(CCCCCCCC)CCCCCCCC | 8.62 µM (active) | inactive | inactive | inactive | inactive | inactive | inactive | 18.2 µM (active) | 16.2 µM (active) | – | inactive | inactive | – | inactive | inactive | 24.3 µM (active) | – | – | –
